Four molecules from PubChem BioAssay can be followed below.

Values joined by “and” are separate entries in the source; they are usually repeats but may differ in a detail not shown here. Identical values can stand only once. Active and inactive are the calls of the source. Unless noted, no rule for the calls is given here.

Assay [1] in a line: anti-His antibody binders, primary screen, artefact control for SMM control protein annotation, biochemical, small-molecule microarray, 635 nm fluorescence (AID 1128).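 Also: score merges feature fluorescence with signal-to-noise for each printed compound spot.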 The settings on record: anti-His Alexa647 antibody binding, higher = more signal.
Assay [2] concerns Human papillomavirus type 1a E7 protein (residues 1-88). Kind of assay: HPV1a E7 small-molecule binders, primary screen, biochemical, small-molecule microarray, residues 1-88, 635 nm (AID 1129). Conditions: small-molecule microarray binding, fluorescence 635 nm; higher = more signal.
Assay [3] deals with Focal adhesion kinase 1 (Homo sapiens) (UniProt Q05397). Description: small-molecule microarray binders of FAK, primary screen, biochemical, 635/667 nm fluorescence, BSA, DTT (AID 1130).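 Also: composite of spot emission at 667 nm and signal to noise over triplicate slides.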 Conditions: PTK2 binding, 635 nm fluorescence, higher = more signal.
Sequence of Focal adhesion kinase 1 (Homo sapiens) (Q05397 whole entry, looked up): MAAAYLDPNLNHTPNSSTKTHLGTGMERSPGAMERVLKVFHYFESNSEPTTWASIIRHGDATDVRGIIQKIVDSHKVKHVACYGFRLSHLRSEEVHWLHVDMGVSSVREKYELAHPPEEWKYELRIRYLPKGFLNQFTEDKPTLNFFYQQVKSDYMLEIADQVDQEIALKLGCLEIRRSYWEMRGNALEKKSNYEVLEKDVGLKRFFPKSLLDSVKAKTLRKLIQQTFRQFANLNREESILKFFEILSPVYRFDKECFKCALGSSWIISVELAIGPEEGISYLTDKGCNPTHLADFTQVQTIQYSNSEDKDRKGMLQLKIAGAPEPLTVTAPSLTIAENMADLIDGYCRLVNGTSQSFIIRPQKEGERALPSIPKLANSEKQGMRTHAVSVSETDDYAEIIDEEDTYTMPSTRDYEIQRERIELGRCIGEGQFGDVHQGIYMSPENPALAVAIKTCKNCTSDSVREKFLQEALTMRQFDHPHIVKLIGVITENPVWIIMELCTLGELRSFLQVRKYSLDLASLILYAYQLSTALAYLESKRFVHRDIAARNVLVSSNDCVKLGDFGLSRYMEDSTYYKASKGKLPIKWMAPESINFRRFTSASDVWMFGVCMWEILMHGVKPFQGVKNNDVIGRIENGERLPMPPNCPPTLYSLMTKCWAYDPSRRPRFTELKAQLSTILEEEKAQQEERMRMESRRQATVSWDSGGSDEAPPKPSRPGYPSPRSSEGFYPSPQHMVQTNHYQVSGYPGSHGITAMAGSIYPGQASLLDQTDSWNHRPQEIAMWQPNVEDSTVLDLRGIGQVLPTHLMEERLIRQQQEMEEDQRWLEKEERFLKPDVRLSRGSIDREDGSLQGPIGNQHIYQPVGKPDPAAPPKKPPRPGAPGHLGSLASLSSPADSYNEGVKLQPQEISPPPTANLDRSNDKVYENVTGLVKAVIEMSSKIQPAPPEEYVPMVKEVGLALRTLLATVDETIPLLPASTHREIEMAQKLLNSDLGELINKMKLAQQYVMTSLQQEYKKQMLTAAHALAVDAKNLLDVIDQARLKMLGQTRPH
Assay [4] concerns Fibrinogen (Alexa647-labelled). Kind of assay: fibrinogen binders on compound microarrays, profiling panel, artefact control for SMM control-protein annotation, biochemical, small-molecule microarray, 635/667 nm fluorescence (AID 1131).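 Also: z-score merges 667 nm fluorescence with per-spot signal-to-noise over triplicate slides.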 Conditions: fibrinogen-A647 binding fluorescence, higher = more signal.
In assay [5] the target is Follistatin (Homo sapiens) (UniProt P19883). Kind of assay: follistatin binders on small-molecule microarrays, primary screen, biochemical, small-molecule microarray, 635/667 nm fluorescence (AID 1132). The settings on record: FST binding, 635 nm fluorescence, higher = more signal.
Sequence of Follistatin (Homo sapiens) (P19883 whole entry, looked up): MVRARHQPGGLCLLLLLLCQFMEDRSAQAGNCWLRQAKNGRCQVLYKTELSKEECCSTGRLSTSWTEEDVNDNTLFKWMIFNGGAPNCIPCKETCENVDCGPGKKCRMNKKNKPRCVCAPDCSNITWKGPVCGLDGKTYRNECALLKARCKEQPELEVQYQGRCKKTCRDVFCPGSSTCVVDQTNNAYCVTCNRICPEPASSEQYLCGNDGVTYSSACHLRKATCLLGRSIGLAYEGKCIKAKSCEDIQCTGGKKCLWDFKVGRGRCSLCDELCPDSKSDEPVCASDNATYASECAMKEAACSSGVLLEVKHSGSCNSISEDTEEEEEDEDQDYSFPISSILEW
In assay [6] the target is Fibroblast growth factor 2 (Homo sapiens) (UniProt P09038). Description: FGF2 binders on small-molecule microarrays, primary screen, biochemical, small-molecule microarray, 635/667 nm fluorescence (AID 1133). Conditions: small-molecule microarray binding, FGF2, fluorescence 635/667; higher = more signal.
Sequence of Fibroblast growth factor 2 (Homo sapiens) (P09038 whole entry, looked up): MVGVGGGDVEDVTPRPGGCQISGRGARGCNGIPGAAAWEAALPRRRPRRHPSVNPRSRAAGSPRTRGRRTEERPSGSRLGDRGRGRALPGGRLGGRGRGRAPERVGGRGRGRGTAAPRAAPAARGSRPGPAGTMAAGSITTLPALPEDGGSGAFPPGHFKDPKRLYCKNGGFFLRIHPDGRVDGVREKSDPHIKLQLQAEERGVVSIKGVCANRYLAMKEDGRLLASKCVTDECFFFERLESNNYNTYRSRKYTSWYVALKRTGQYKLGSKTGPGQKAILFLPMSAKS
Assay [7] in a line: mitochondrial membrane potential change in A549 cells, profiling panel, cell-based, JC-1 fluorescence, basal, 24 h, 100 nL (AID 1138).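 Also: A549 lung adenocarcinoma cells under basal conditions with no added stimulus; test concentration not given here.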 Conditions: higher = more signal.
The next assay deals with Lefty1. Kind of assay: Lefty1 binders on small-molecule microarrays, primary screen, biochemical, small-molecule microarray, 635/667 nm fluorescence (AID 1139). Conditions: small-molecule microarray binding, fluorescence 635/667; higher = more signal.
Assay [8] relates to wheat germ agglutinin (Triticum aestivum), Alexa647-labelled. Description: wheat germ agglutinin binders on compound microarrays, profiling panel, artefact control for SMM control-protein annotation, biochemical, small-molecule microarray, 635/667 nm fluorescence (AID 1140).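 Also: score merges 667 nm feature emission with signal to noise over triplicate slides.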 The settings on record: WGA-A647 binding, 635 nm fluorescence, higher = more signal.
Assay [9] addresses Luciferin 4-monooxygenase (Photinus pyralis) (UniProt P08659). Description: firefly luciferase enzyme inhibitors, primary screen, biochemical, luminescence, purified enzyme, 2006 set (AID 1141).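 Also: cell-free assay with purified firefly luciferase at 100 ng per well in PBS; test concentration not given here.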 Conditions: SteadyGlo luminescence, 30 min, higher = more signal, called active from +8 up or from −8 down.
For assay [10], the system named is Wnt5a (protein binding on small-molecule microarray). Kind of assay: Wnt5a binders on small-molecule microarray, primary screen, biophysical, 635/667 nm fluorescence (AID 1142).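 Also: fluorescence read at 667 nm with signal to noise per printed feature.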 The settings on record: 635 nm fluorescence, higher = more signal.
A short description of assay [11]: cell viability in Huh7 cells, primary screen, cytotoxicity control for HCV replication inhibitor project, CellTiter-Glo luminescence, basal, 48 h (AID 1143).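 Also: Huh7 hepatoma cells carrying a hepatitis C replication reporter with no stimulus; test concentration not given here.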 The settings on record: Huh7 HCV replicon, higher = more signal, called active from +8 up or from −8 down. Background: ATP-based viability assays read luminescence as a measure of living cells.
Assay [12] can be described thus: P. aeruginosa biofilm formation inhibitors, primary screen, PAO1 strain, BacTiter-Glo luminescence, LB-PBS (AID 1144). Conditions: 12 h, higher = more signal.
Assay [13] in a line: CREB reporter modulators without forskolin, primary screen, cell-based, PC12, CRE-LacZ reporter, unstimulated (AID 1145). Conditions: no forskolin, luminescence, 4.5 h, higher = more signal, called active from +8 up or from −8 down.
A short description of assay [14]: CREB reporter modulators under forskolin, primary screen, cell-based, PC12, CRE-LacZ reporter, forskolin-stimulated (AID 1146).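 Also: PC12 cells with 6xCRE LacZ reporter stimulated by forskolin 10 µM; beta-galactosidase reporter signal reflecting CREB driven transcription.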 The settings on record: luminescence, 4.5 h, higher = more signal, called active from +8 up or from −8 down.
The target of assay [15] is Streptavidin (Streptomyces avidinii) (UniProt P22629). Description: streptavidin binders on small-molecule microarray, primary screen, artefact control for SMM compound annotation, biophysical, 635/667 nm fluorescence (AID 1147).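 Also: signal reflects streptavidin binding to arrayed compounds as a control protein.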 The settings on record: streptavidin binding, higher = more signal.
Sequence of Streptavidin (Streptomyces avidinii) (P22629 whole entry, looked up): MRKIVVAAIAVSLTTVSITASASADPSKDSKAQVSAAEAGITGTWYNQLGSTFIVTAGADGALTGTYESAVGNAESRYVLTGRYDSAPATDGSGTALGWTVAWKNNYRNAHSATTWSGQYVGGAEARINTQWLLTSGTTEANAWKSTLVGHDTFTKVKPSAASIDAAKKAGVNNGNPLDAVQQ
Assay [16] in a line: small-molecule binders of probe aInhba, primary screen, biochemical, small-molecule microarray, 635/667 nm fluorescence (AID 1148).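 Also: score merges 667nm spot fluorescence with signal-to-noise for antibody binding to printed compounds.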 The settings on record: higher = more signal.
For assay [17], the target named is Torsin-1A (Homo sapiens) (UniProt O14656). Kind of assay: torsin A binders from cell lysate, primary screen, small-molecule microarray, wild-type, 635/667 nm (AID 1149). The settings on record: COS7 hTOR1A-WT lysate, 635 nm fluorescence, higher = more signal.
Sequence of Torsin-1A (Homo sapiens) (O14656 whole entry, looked up): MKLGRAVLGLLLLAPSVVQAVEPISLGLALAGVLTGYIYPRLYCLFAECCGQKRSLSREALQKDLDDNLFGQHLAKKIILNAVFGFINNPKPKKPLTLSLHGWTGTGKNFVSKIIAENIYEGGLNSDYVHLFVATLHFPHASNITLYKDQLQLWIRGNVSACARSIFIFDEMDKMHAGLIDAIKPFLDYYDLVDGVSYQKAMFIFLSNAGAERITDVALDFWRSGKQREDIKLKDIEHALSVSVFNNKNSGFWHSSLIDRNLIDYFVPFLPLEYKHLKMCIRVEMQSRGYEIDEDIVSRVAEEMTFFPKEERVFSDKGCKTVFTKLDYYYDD
The target is the same in assay [18]. Kind of assay: small-molecule binders of mutant TOR1A in lysate, primary screen, cell lysate, small-molecule microarray, COS7 lysate, 635/667 nm fluorescence (AID 1150).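 Also: score pools 667 nm emission and signal to noise measuring lysate protein binding.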 Conditions: COS7 hTOR1A mutant lysate, 635 nm fluorescence, higher = more signal.
Assay [19] deals with Sonic hedgehog protein (Shh). Description: small-molecule binders of Shh protein, primary screen, biochemical, small-molecule microarray, 635/667 nm fluorescence (AID 1151).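 Also: Shh protein binding to compounds spotted on small-molecule microarray slides; score combines spot fluorescence intensity with signal-to-noise across triplicate slides.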 The settings on record: small-molecule microarray binding, 635 nm fluorescence; higher = more signal.

Sequence of Luciferin 4-monooxygenase (Photinus pyralis) (P08659 whole entry, looked up): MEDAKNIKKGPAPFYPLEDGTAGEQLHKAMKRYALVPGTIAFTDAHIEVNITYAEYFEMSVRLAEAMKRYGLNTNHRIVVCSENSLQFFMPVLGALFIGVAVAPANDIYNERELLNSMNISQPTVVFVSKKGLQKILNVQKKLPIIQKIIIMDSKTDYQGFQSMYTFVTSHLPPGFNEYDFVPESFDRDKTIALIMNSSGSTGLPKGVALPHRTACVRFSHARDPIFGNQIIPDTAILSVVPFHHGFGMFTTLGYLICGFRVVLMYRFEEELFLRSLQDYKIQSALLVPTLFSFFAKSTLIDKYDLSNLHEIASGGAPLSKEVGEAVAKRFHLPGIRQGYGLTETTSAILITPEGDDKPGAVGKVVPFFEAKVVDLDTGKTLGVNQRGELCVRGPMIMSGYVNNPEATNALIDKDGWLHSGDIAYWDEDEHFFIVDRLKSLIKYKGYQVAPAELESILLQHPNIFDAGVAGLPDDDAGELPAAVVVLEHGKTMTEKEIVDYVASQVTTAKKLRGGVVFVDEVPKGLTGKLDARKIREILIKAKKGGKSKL

Take `CCN1C(=O)[C@H]2[C@H]3[C@H](O)[C@H](O)CC(=NOC)[C@@H]3CC[C@H]2C1=O`: the composite z-score is -0.121 in assay [1]; -0.805 in assay [2]; -0.384 in assay [3]; 0.245 in assay [4]; 0.0723 in assay [5]; -0.0102 in assay [6]. For the same molecule, the composite z-score in the assay on Lefty1 was 0.164; in [8] it was 0.299; in assay [10], -0.254; in [15] it was -0.125; in assay [16], -0.0762; in the assay with Torsin-1A (Homo sapiens) [17], -0.477. Also, the values for the composite z-score (with Torsin-1A (Homo sapiens) [18]; in [19]) were -0.115 and -0.13, respectively. Also, the z-score was 1.16 in [7]; -0.554 (inactive) in assay [9]; 0.359 (inactive) in assay [11]; -1.16 (inactive) in assay [12]; -1.12 (inactive) in assay [13]; -0.154 (inactive) in assay [14].

Consider `CC(CO)N1C(=O)[C@@H]2C3C(=O)OCCC=C[C@H]3OC23C=CCN(CCN2CCOCC2)C(=O)[C@@H]13` (stereo not given in full), for which the composite z-score in assay [1] was 1.29 and 1.37; in [2], -0.795 and -0.0944; in [3] it was 0.0101 and 1.02; in [4], -0.288 and 0.15; in assay [5], 0.319 and -0.0336; in assay [6], -0.454 and -1.45. Besides, the composite z-score is 0.373 and 0.526 in the assay on Lefty1; -0.0856 and 0.329 in assay [8]; -0.0538 and 0.351 in assay [10]; -0.0427 and 1.12 in [15]; -0.0719 and 0.0053 in assay [16]; -0.674 and 0.148 with Torsin-1A (Homo sapiens) [17]. Moreover, the composite z-score is -0.198 and 0.276 with Torsin-1A (Homo sapiens) [18]; 0.521 and 0.746 in assay [19]. The z-score is -0.0837 and -0.32 in assay [7]; -0.272 (inactive) and -0.263 (inactive) in [9]; -0.0826 (inactive) and 0.0065 (inactive) in [11]; 0.129 (inactive) and 0.971 (inactive) in assay [12]; 0.317 (inactive) and -0.492 (inactive) in assay [13]; 0.643 (inactive) and 0.22 (inactive) in assay [14].

For the molecule `COC(=O)C1=C(C)N(Cc2ccccc2)C2=C(C(=O)c3ccccc3)[C@H](c3ccccc3)[C@@](O)(C(=O)OC)C(=O)N2[C@@H]1c1ccccc1`, the composite z-score was 0.326 and -0.476 in assay [1]; 0.477 and 0.778 in assay [2]; 0.0825 and 1.11 in [3]; 0.435 and -0.0657 in assay [4]; 0.526 and 0.424 in assay [5]; 0.442 and 0.433 in assay [6]. Besides, the composite z-score in the assay with Lefty1 is 0.571 and 0.636; in assay [8], 0.419 and -0.0152; in assay [10] it was 0.0925 and 0.179; in [15], 0.077 and -0.118; in assay [16], 0.0173 and -0.224; with Torsin-1A (Homo sapiens) [17], 0.0486 and 0.0903. The composite z-score with Torsin-1A (Homo sapiens) [18] was 0.483 and -0.0314; in assay [19], 0.557 and 0.757. Moreover, the z-score in assay [7] was 0.722 and 0.241; in assay [9], -1.49 (inactive) and -0.0191 (inactive); in assay [11], -2.35 (inactive) and 0.428 (inactive); in assay [12], -1.1 (inactive) and -0.472 (inactive); in assay [13] it was 3.09 (inactive) and -0.989 (inactive); in [14], 0.415 (inactive) and -1.18 (inactive).

Regarding `O=C1C[C@]2(c3ccc([N+](=O)[O-])cc3)C(=O)N(Cc3ccccc3)c3cc(CO)ccc3[C@H]2N1C1CCCCC1`, the composite z-score in assay [1] is 0.0501 and 1.06; in [2], 0.905 and 0.134; in [3], 0.152 and 0.0229; in assay [4], -0.437 and -0.106; in assay [5], 0.585 and 1.41; in assay [6], 0.368 and 1.02. Besides, the composite z-score in the assay on Lefty1 was 0.507 and 0.482; in assay [8] it was -0.329 and 0.59; in assay [10] it was 0.0771 and 0.551; in assay [15], -0.286 and -0.157; in assay [16], -0.249 and 0.163; in the assay with Torsin-1A (Homo sapiens) [17], 0.251 and 0.0218. Further, the composite z-score with Torsin-1A (Homo sapiens) [18] is 0.22 and -0.0773; in [19] it was 0.837 and 1.22. Also, the z-score in assay [7] was -0.38 and 0.277; in assay [9], 0.302 (inactive) and -0.537 (inactive); in [11] it was 0.282 (inactive) and -5.67 (inactive); in assay [12], -0.19 (inactive) and -0.334 (inactive); in assay [13], -0.348 (inactive) and -0.152 (inactive); in assay [14], 1.03 (inactive) and -0.885 (inactive).
